For assay [1], the system named is Hek293T. The experiment in a line: Primary qHTS to identify gynecologic anti-cancer compounds using libraries of approved drugs and bioactive compounds (AID 1345084). Note: % is set by controls: 0 for no effect and ±100 for the full control effect; nearly all actives have a fitted effect of over 55% in size. The settings on record: Gynecologic cancer cell panel viability, ATPlite luminescence, 48 h, control line for the selectivity index; series mostly up to 57.5 µM. The procedure, abridged:
(§1)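 Five-concentration response, 48 h; readout is ATP-driven luciferase luminescence.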
A general note: In qHTS, concentration-response curves come from the screen itself.

Assay [2] relates to JEG-3. The assay is described as above. The settings on record: Gynecologic cancer cell panel viability, ATPlite luminescence, 48 h; series mostly up to 57.5 µM. The procedure, abridged: as §1
In general terms: Cellular ATP, detected with luciferase, serves as a proxy for viable cell number.

In assay [3] the test system is OV90. The assay is described as above. The settings on record: Gynecologic cancer cell panel viability, ATPlite luminescence, 48 h; series mostly up to 57.5 µM. An outline of the steps:
as §1

The test system of assay [4] is PA-1. The assay is described as above. The settings on record: Gynecologic cancer cell panel viability, ATPlite luminescence, 48 h; series mostly up to 57.5 µM. An outline of the steps: as §1
The test system of assay [5] is SKOV3. Described as above. The settings on record: Gynecologic cancer cell panel viability, ATPlite luminescence, 48 h; series mostly up to 57.5 µM. An outline of the steps:
as §1

In assay [6] the test system is Tov-21-G. Described as above. The settings on record: Gynecologic cancer cell panel viability, ATPlite luminescence, 48 h; series mostly up to 57.5 µM. The procedure, abridged: as §1
Assay [7] deals with Tov112D. The assay is described as above. To be noted: Gynecologic cancer cell panel viability, ATPlite luminescence, 48 h; series mostly up to 57.5 µM. The procedure, abridged: as §1
Assay [8] is described as follows: Drug repurposing screens with cells derived from glioblastoma tumor samples (AID 1345199). For activity, negative = cell killing: % is set by controls: 0 for no effect and ±100 for the full control effect. Note: nearly all actives have a fitted effect of over 40% in size. Note: potency is the fitted concentration of half-maximal effect. The settings on record: GBM patient neurospheres viability, ATP luminescence, 48 h. An outline of the steps: (§2)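 Primary testing used CD133+ neurospheres from four GBM patients, seven concentrations, 48 h exposure and ATP-based viability; confirmation added three slower-growing patient lines.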

Assay [9] has as its system astro. The assay is described as above. To be noted: viability, ATP luminescence, 48 h; series mostly up to 45.9 µM. An outline of the steps:
as §2

In assay [10] the target is Nuclear receptor subfamily 1 group I member 2 (Rattus norvegicus) (UniProt Q9R1A7). The experiment in a line: qHTS assay for small molecule activators of the rat pregnane X receptor (rPXR) signaling pathway (AID 651751; call rule not given here; note: 0% is about no effect). To be noted: rPXR reporter cells, luciferase (One-Glo), 24 h.
Nuclear receptor subfamily 1 group I member 2 (Rattus norvegicus), sequence (Q9R1A7 whole entry, looked up): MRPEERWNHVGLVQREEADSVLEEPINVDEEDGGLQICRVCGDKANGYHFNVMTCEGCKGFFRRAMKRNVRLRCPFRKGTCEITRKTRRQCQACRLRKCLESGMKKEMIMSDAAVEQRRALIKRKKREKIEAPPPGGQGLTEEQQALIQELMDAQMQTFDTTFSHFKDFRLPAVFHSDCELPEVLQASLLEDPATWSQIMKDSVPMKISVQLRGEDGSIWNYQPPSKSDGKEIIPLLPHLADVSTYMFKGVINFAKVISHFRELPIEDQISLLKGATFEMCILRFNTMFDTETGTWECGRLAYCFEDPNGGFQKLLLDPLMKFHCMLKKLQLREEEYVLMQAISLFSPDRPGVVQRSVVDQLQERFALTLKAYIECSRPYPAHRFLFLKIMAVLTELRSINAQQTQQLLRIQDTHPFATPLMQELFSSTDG
Assay [11] is described as follows: qHTS assay for small molecule activators of the human pregnane X receptor (PXR) signaling pathway (AID 720659; call rule not given here; note: 0% is about no effect).
Setting [12] is: at 45.9 µM (top of the series), tumour line B.
[13] abbreviates: at 45.9 µM (top of the series), tumour line D.
The mark [14] stands for this setting: at 46 µM (top of the series), tumour line A.
Setting [15] is: at 46.1 µM (top of the series), tumour line C.
The mark [16] stands for this setting: at 20 µM (top of the series), tumour line C.
Setting [17] is: at 21.2 µM (top of the series), tumour line B.
Where [18] appears, read: at 21.2 µM (top of the series), tumour line D.
Where [19] appears, read: at 21.3 µM (top of the series), tumour line A.

Molecules are shown by their SMILES. A number with no mark means an inactive call. Records with an inconclusive call do not appear. The source made the active and inactive calls. Unless noted, calls come from the whole dose curve; as a rule, active = well fitted curve in the direction sought with a large enough effect; inconclusive = small, poorly fitted or top-dose-only effect, or another doubt; inactive = no such curve, though single readings can be large; an effect the other way counts as inactive or inconclusive.

With `CN1CCN(c2c(F)cc3c(=O)c(C(=O)O)cn4c3c2OCN4C)CC1`, the Potency entry in assay [1], in [2], in assay [3], in [4], in [5] and in assay [6] was “inactive” each time. Moreover, the Potency entry in [7] and in assay [9] was “inactive” in each case. Besides, the activity, negative = cell killing in [8] (setting [12]) was 0.422%; in assay [8] (setting [13]), -17.1%; in assay [8] (setting [14]), -24%; in assay [8] (setting [15]) it was 18%.

`CN(Cc1cc(Br)cc(Br)c1N)C1CCCCC1`: the Potency result in assay [1], in assay [2], in assay [3], in assay [4], in [5] and in assay [6] was “inactive” in each case. Moreover, in assay [7], the Potency entry was “inactive”. Besides, the activity, negative = cell killing in assay [8] (setting [12]) is -30.4%; in assay [8] (setting [15]), -4.61%. The Potency in assay [8] (tumour line A) was 5.62 µM (active).

For the molecule `O=C(NCC1CN(c2ccc(N3CCOCC3=O)cc2)C(=O)O1)c1ccc(Cl)s1` (centres undefined), the Potency result in [1], in [2], in assay [3], in assay [4], in assay [5] and in [6] was “inactive” in each case. In addition, in [7], the Potency result was “inactive”.

Consider `CN1CCN(c2c(F)cc3c(=O)c(C(=O)O)cn(CCF)c3c2F)CC1`, for which the Potency entry in assay [1], in assay [2], in [3], in assay [4], in assay [5] and in assay [6] was “inactive” each time. Besides, the Potency entry in assay [7] is “inactive”. In addition, the activity, negative = cell killing in [8] (setting [12]) is -2.67%; in assay [8] (setting [13]), -2.82%; in assay [8] (setting [14]), -15.5%; in assay [8] (setting [15]), -9.27%.

As to `CCC(C)(C)c1ccc(CC(C)CN2C[C@@H](C)O[C@@H](C)C2)cc1` (some centres undefined), the Potency result in assay [1], in [2], in [3], in assay [4], in assay [5] and in assay [6] was “inactive” throughout. For the same molecule, the Potency entry in assay [7] was “inactive”.

As for `Cc1cccc(Nc2ccncc2S(=O)(=O)NC(=O)NC(C)C)c1`, the Potency result in [1], in [2], in assay [3], in assay [4], in assay [5] and in [6] was “inactive” each time. Besides, the Potency entry in assay [7] and in assay [9] was “inactive” in each case. The activity, negative = cell killing in assay [8] (setting [16]) was -12.8%; in [8] (setting [17]), -1.96%; in [8] (setting [18]) it was -26%; in assay [8] (setting [19]), -11%.

With `CN(C)CCc1c[nH]c2ccc(CS(=O)(=O)N3CCCC3)cc12`, the Potency entry in assay [1], in assay [2], in assay [3], in assay [4], in [5] and in assay [6] was “inactive” throughout. For the same molecule, in [7], the Potency entry was “inactive”. The activity, negative = cell killing in assay [8] (setting [12]) was -15.8%; in [8] (setting [13]), -5.89%; in [8] (setting [14]) it was -32.2%; in [8] (setting [15]), -0.0757%.

As for `Nc1[nH]c(=O)ncc1F`, the Potency entry in assay [1], in assay [2], in assay [3], in [4], in [5] and in assay [6] was “inactive” each time. Moreover, the Potency entry in assay [7] was “inactive”. For the same molecule, the activity, negative = cell killing in assay [8] (setting [16]) is 6.56%; in assay [8] (setting [17]), -3.24%; in [8] (setting [18]), -9.05%; in [8] (setting [19]), -15%.

For `C[C@@H](CN1CC(=O)NC(=O)C1)N1CC(=O)NC(=O)C1`, the Potency result in [1], in assay [2], in assay [3], in assay [4], in [5] and in assay [6] was “inactive” in each case. For the same molecule, in [7], the Potency result was “inactive”. Also, the activity, negative = cell killing in [8] (setting [12]) is -2.51%; in assay [8] (setting [13]), -10.3%; in assay [8] (setting [15]) it was -0.792%.

For the molecule `CC(C)Cn1cnc2c(N)nc3ccccc3c21`, the Potency result in assay [1], in assay [2], in assay [3], in assay [4], in assay [5] and in assay [6] was “inactive” in each case. The Potency result in [7] is “inactive”. Also, the activity, negative = cell killing in assay [8] (setting [12]) was -23.5%.

Consider `CC1=CC(=O)c2ccccc2C1=O`, for which the Potency entry in assay [1], in assay [2], in [3], in assay [4], in assay [5] and in assay [6] was “inactive” throughout. Besides, in assay [7], the Potency result is “inactive”. For the same molecule, the activity, negative = cell killing in [8] (setting [15]) was -17.3%. In addition, the Potency was 35.5 µM (active) in assay [8] (tumour line A) and 22.4 µM (active) in assay [8] (tumour line D).

In the case of `O=C(O)c1cccnc1`, the Potency entry in [1], in [2], in assay [3], in assay [4], in assay [5] and in assay [6] was “inactive” in each case. In addition, the Potency result in [7] was “inactive”. In addition, the activity, negative = cell killing in assay [8] (setting [12]) is -10%; in assay [8] (setting [13]), -8.9%; in [8] (setting [15]) it was -28.3%.

For `COc1cccc(N(C)C(=S)Oc2ccc3c(c2)CCCC3)n1`, the Potency entry in [1], in [2], in assay [3], in assay [4], in assay [5] and in assay [6] was “inactive” in each case. For the same molecule, the Potency entry in assay [7] was “inactive”. Moreover, the activity, negative = cell killing in [8] (setting [15]) was -18.5%. For the same molecule, the Potency in [8] (tumour line A) was 12.6 µM (active); in [8] (tumour line D) it was 17.8 µM (active).

For `COc1nc(N)nc2c1ncn2[C@@H]1O[C@H](CO)[C@@H](O)[C@@H]1O`, the Potency result in assay [1], in assay [2], in assay [3], in assay [4], in assay [5] and in assay [6] was “inactive” each time. In addition, the Potency result in assay [7] and in [9] was “inactive” each time. The activity, negative = cell killing in [8] (setting [12]) was -17.9%; in assay [8] (setting [13]), 6.59%; in assay [8] (setting [14]), -10%; in assay [8] (setting [15]), -10.9%.

Consider `CCOC(=O)c1ccc(OC(=O)CCCCCN=C(N)N)cc1`, for which the Potency entry in assay [1], in assay [2], in assay [3], in assay [4], in assay [5] and in assay [6] was “inactive” throughout. Also, the Potency entry in assay [7] and in assay [9] was “inactive” in each case. For the same molecule, the activity, negative = cell killing was -4.52% in assay [8] (setting [16]), -7.17% in assay [8] (setting [17]), -2.23% in assay [8] (setting [18]) and -25.1% in assay [8] (setting [19]).

Turning to `O=S(=O)(c1cccc2cnccc12)N1CCCNCC1`, the Potency result in assay [1], in [2], in [3], in assay [4], in assay [5] and in assay [6] was “inactive” each time. Besides, in assay [7], the Potency entry was “inactive”. For the same molecule, the activity, negative = cell killing in assay [8] (setting [12]) was -0.368%; in [8] (setting [13]), -10.7%; in [8] (setting [14]), -20.9%; in [8] (setting [15]), -21.1%.

In the case of `Nc1nc(N)nc(-c2cc(Cl)ccc2Cl)n1`, the Potency result in assay [1], in assay [2], in assay [3], in assay [4], in assay [5] and in assay [6] was “inactive” throughout. For the same molecule, the Potency result in [7] and in [9] was “inactive” in each case. Besides, the activity, negative = cell killing in assay [8] (setting [12]) is 1.99%; in assay [8] (setting [13]), 7.54%; in assay [8] (setting [15]), 13.1%.

On to `O=C(O)c1cc(=O)[nH]c(=O)[nH]1`, for which the Potency result in [1], in assay [2], in assay [3], in assay [4], in assay [5] and in assay [6] was “inactive” throughout. Besides, the Potency result in assay [7] and in assay [9] was “inactive” each time. Further, the activity, negative = cell killing in [8] (setting [12]) was -3.6%; in assay [8] (setting [13]) it was 11.2%; in assay [8] (setting [14]), -24.7%; in assay [8] (setting [15]), -0.704%. For the same molecule, in assay [10], the max response is -3.54%. In addition, in [11], the call was inactive.

These data come from PubChem BioAssay (NCATS).
